Data on 37 molecules can be found in PubChem BioAssay (EPA / NIEHS).

What is called AC50 is the concentration giving half of the maximal activity seen.

SMILES strings stand for the structures. Inconclusive results are not listed. Calls of active or inactive are those of the source. Rule for the calls, unless noted: active = hit-call score of the fitted dose curve at least 0.9, where 1 is the maximum; inactive = score below 0.9.

One experiment can be described thus: CCTE_Harrill_HTTr_Apoptosis_MCF7: CCTE's 6-hour Apoptosis Assessment for the High-Throughput Transcriptomics (HTTr) Platform, in MCF-7 cells cultured in DMEM + 10% fetal bovine serum, Harrill Lab (AID 2284011). Put shortly: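 MCF-7 cells in DMEM + 10% FBS exposed 6 h to chemicals over an eight-point dilution series. Caspase-3/7 activation imaged by high-content CellEvent Green staining; fitted bidirectionally versus DMSO.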
`CC(C)(O)c1ccc(CNC(=O)c2cccnc2Oc2ccc3nonc3c2)cc1`: the outcome was inactive.

Consider `C[C@]12CC[C@@H]3c4ccc(O)cc4CC[C@H]3[C@@H]1CCC2=O`, for which the result was inactive. For the molecule `O=CCCCC=O`, the outcome was inactive. Regarding `Cc1cccc2ccccc12`, the result was inactive. For `CCCCOC(=O)CC(CC(=O)OCCCC)(OC(C)=O)C(=O)OCCCC`, the outcome was inactive. Consider `CCCCCCCCOc1ccc(C(=O)c2ccccc2)c(O)c1`, for which the result was inactive. For `COc1cc(C(=O)NC2CCN(C)CC2)ccc1Nc1ncc2c(n1)N(C1CCCC1)CC(F)(F)C(=O)N2C`, the outcome was inactive. On the same count and under the same terms, the entry for `CCO[Si](CCCNC(N)=O)(OCC)OCC` is “inactive”.

With `CN(C[C@@H](CC[N+]12CCC(C3CCCCC3)(CC1)CC2)c1ccc(Cl)c(Cl)c1)C(=O)c1cc(C(F)(F)F)cc(C(F)(F)F)c1`, the AC50 was 42.5 µM (active). For the molecule `Cc1ccc2oc(CN(Cc3ccccc3)C(=O)Nc3c(F)cc(F)cc3F)c(-c3ccc(Cl)cc3)c2c1`, the result was inactive. On to `CCCCCCCCCCCC[N+](C)(C)C`, for which the result was inactive. As for `O=C(O)c1ccccc1C(=O)OCc1ccccc1`, the outcome was inactive. For the molecule `CCN(Cc1cccnc1)C(=O)c1cccc(Cl)c1[C@]1(C)C(=O)N(Cc2ccc(OC)cc2OC)c2ccc(Cl)cc21`, the outcome was inactive. Same read-out and setting: the entry for `CCCCCCCC[Si](OCC)(OCC)OCC` is “inactive”. As to `CCOC(=O)O[C@H](C)OC(=O)c1ccc2c(c1)cc(C(=O)NC1CCN(C(C)C)CC1)n2Cc1cc(-c2ccc(Cl)s2)on1`, the concentration at half-maximal activity (AC50) was 72.2 µM (active).

`Cc1cc(F)ccc1-c1cc(N2CC[C@@H](O)[C@H]2CO)ncc1N(C)C(=O)C(C)(C)c1cc(C(F)(F)F)cc(C(F)(F)F)c1`: the result was inactive.

As for `c1ccc(C[n+]2cccc3ccccc32)cc1`, the result was inactive. On to `O=C(O)c1ccccc1-n1cc(C(=O)O)c(=O)c2cc(Nc3c(F)cc(F)cc3Cl)c(Cl)cc21`, for which the result was inactive. As to `CCCCOC(=O)c1ccc(O)cc1`, the result was inactive. Take `Cc1ncc(CO)c(CO)c1O`: the result was inactive. With `O=C(OCCCCCCOC(=O)c1ccccc1)c1ccccc1`, the result was inactive. For the molecule `COc1ccc2cc(S(=O)(=O)N[C@H](CC(=O)N[C@H](Cc3ccc(CN4[C@H](C)CCC[C@@H]4C)cc3)C(=O)N(C)C(C)C)c3ccc4c(c3)OCO4)ccc2c1`, the result was inactive. Consider `O=C(O)Cc1cc(I)c(Oc2ccc(O)c(I)c2)c(I)c1`, for which the outcome was inactive. Still for that read-out and setting: next, `CC(O)CC(C)(C)O` (stereo unspecified): “inactive”; `CC(=O)N1CCN(c2ccc(OC[C@H]3CO[C@](Cn4ccnc4)(c4ccc(Cl)cc4Cl)O3)cc2)CC1`: “inactive”; `CC1(C)NC(=O)N(c2ccc([N+](=O)[O-])c(C(F)(F)F)c2)C1=O`: “inactive”. Turning to `CC(C)(C)c1csc(-c2cc3cc(OCc4ccccc4CC(=O)O)ccc3o2)n1`, the result was inactive. With `CN1C(=O)N(c2ccccc2Br)Cc2cnc(Nc3ccc4c(c3)OCC(CO)O4)nc21` (stereo unspecified), the result was inactive. The same measure, in the same setting: next, `O=C1CCC(C2CCCCC2)CC1`: “inactive”.

`Cc1occc1C(=O)Nc1ccc(C(=O)N2CCC(F)(F)/C(=C\C(=O)N3CCC(N4CCCCC4)CC3)c3ccccc32)cc1`: the result was inactive. Still for that read-out and setting: next, `O=C1c2ccccc2C(=O)N1CCc1noc(-c2ccc(CN3CCCCCC3)s2)n1`: “inactive”; `Clc1cc(Cl)c2c(c1)N=C1CCCCCN1C2`: “inactive”. Still for that read-out and setting: next, `CCCC(=O)OCCC(C)C`: “inactive”. Turning to `CCN(Cc1cccc(S(=O)(=O)O)c1)c1ccc(C(=C2C=CC(=[N+](CC)Cc3cccc(S(=O)(=O)O)c3)C=C2)c2ccccc2S(=O)(=O)[O-])cc1`, the outcome was inactive. Take `CCCCCCCCCC(=O)O`: the outcome was inactive. On the same count and under the same terms, next, `CCCCCc1ccc(N)cc1`: “inactive”. On the same count and under the same terms, the entry for `Oc1ccc2ccccc2c1` is “inactive”.

Another experiment can be described thus: CCTE_Harrill_HTTr_CellCount_MCF7: CCTE's Cell Proliferation Assessment for the High-Throughput Transcriptomics (HTTr) Platform, Harrill Lab (AID 2284012; active = hit-call score of the fitted dose curve at least 0.9, where 1 is the maximum;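 note: count of Hoechst-stained nuclei per well by high-content imaging in MCF-7 cells; cells exposed to compound for six hours; intended direction is loss of nuclei count meaning fewer cells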). In short, it runs like this: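 Readout: Hoechst nuclear count by high-content imaging. MCF-7, 8-point dilution series, 6 h exposure. Bidirectional fit vs DMSO baseline.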
Regarding `C[C@]12CC[C@@H]3c4ccc(O)cc4CC[C@H]3[C@@H]1CCC2=O`, the molecule was called inactive. Same read-out and setting: the entry for `O=CCCCC=O` is “inactive”; for `Cc1cccc2ccccc12` it is “inactive”. Take `CCCCOC(=O)CC(CC(=O)OCCCC)(OC(C)=O)C(=O)OCCCC`: the molecule was classed as inactive. On the same count and under the same terms, the entry for `COc1cc(C(=O)NC2CCN(C)CC2)ccc1Nc1ncc2c(n1)N(C1CCCC1)CC(F)(F)C(=O)N2C` is “inactive”. On to `CN(C[C@@H](CC[N+]12CCC(C3CCCCC3)(CC1)CC2)c1ccc(Cl)c(Cl)c1)C(=O)c1cc(C(F)(F)F)cc(C(F)(F)F)c1`, for which the outcome was inactive. Same read-out and setting: next, `Cc1ccc2oc(CN(Cc3ccccc3)C(=O)Nc3c(F)cc(F)cc3F)c(-c3ccc(Cl)cc3)c2c1`: “inactive”.

Turning to `CCCCCCCCCCCC[N+](C)(C)C`, the outcome was inactive. With `O=C(O)c1ccccc1C(=O)OCc1ccccc1`, the molecule was classed as inactive.

With `CCCCCCCC[Si](OCC)(OCC)OCC`, the outcome was inactive.

Turning to `CCOC(=O)O[C@H](C)OC(=O)c1ccc2c(c1)cc(C(=O)NC1CCN(C(C)C)CC1)n2Cc1cc(-c2ccc(Cl)s2)on1`, the call was inactive. Regarding `Cc1cc(F)ccc1-c1cc(N2CC[C@@H](O)[C@H]2CO)ncc1N(C)C(=O)C(C)(C)c1cc(C(F)(F)F)cc(C(F)(F)F)c1`, the molecule was classed as inactive.

As for `O=C(O)c1ccccc1-n1cc(C(=O)O)c(=O)c2cc(Nc3c(F)cc(F)cc3Cl)c(Cl)cc21`, the outcome was inactive.

With `CCCCOC(=O)c1ccc(O)cc1`, the molecule was classed as inactive. The same measure, in the same setting: next, `Cc1ncc(CO)c(CO)c1O`: “inactive”. As for `O=C(OCCCCCCOC(=O)c1ccccc1)c1ccccc1`, the molecule was called inactive.

Turning to `COc1ccc2cc(S(=O)(=O)N[C@H](CC(=O)N[C@H](Cc3ccc(CN4[C@H](C)CCC[C@@H]4C)cc3)C(=O)N(C)C(C)C)c3ccc4c(c3)OCO4)ccc2c1`, the molecule was classed as inactive. As for `O=C(O)Cc1cc(I)c(Oc2ccc(O)c(I)c2)c(I)c1`, the result was inactive. As for `CC(O)CC(C)(C)O` (stereo unspecified), the outcome was inactive.

As for `CC(=O)N1CCN(c2ccc(OC[C@H]3CO[C@](Cn4ccnc4)(c4ccc(Cl)cc4Cl)O3)cc2)CC1`, the molecule was called inactive. As for `CN1C(=O)N(c2ccccc2Br)Cc2cnc(Nc3ccc4c(c3)OCC(CO)O4)nc21` (stereo unspecified), the outcome was inactive. On to `O=C1CCC(C2CCCCC2)CC1`, for which the result was inactive.

For the molecule `Cc1occc1C(=O)Nc1ccc(C(=O)N2CCC(F)(F)/C(=C\C(=O)N3CCC(N4CCCCC4)CC3)c3ccccc32)cc1`, the molecule was classed as inactive. As to `O=C1c2ccccc2C(=O)N1CCc1noc(-c2ccc(CN3CCCCCC3)s2)n1`, the molecule was called inactive.

Regarding `Clc1cc(Cl)c2c(c1)N=C1CCCCCN1C2`, the call was inactive. Same read-out and setting: next, `CCCC(=O)OCCC(C)C`: “inactive”; `CCN(Cc1cccc(S(=O)(=O)O)c1)c1ccc(C(=C2C=CC(=[N+](CC)Cc3cccc(S(=O)(=O)O)c3)C=C2)c2ccccc2S(=O)(=O)[O-])cc1`: “inactive”.

Take `CCCCCCCCCC(=O)O`: the molecule was called inactive. As for `CCCCCc1ccc(N)cc1`, the call was inactive.
